These sequences were tested against L1TD1 (assay: pooled miR-30 sensor sort-seq; sequence = guide strand). Details: shRNA.
Note: reference of the scale not given here.

Sequence | sensor-assay potency score (higher = more potent)
TTTGATCTTCTAGACTGTCTAT | -0.16
TTAAATCTAATACCGGAGCTAT | -1.12
ATCATTACTATTGTATTCGTTA | -0.576
TTCTTTGACAAATTCATCCTCT | 0.858
TTGATCTTCTAGACTGTCTATT | -0.179
ATTTGCTGAAACTCTGTCCTAC | 0.491
TTGGATGTTAGTTCTTCTGTGT | 0.173
TCTTTCTTCAAGTATGTCCATT | -0.922
TACTTCTCAAGTTTTCTTCTGT | 0.707
TTGAATTTCCATTAAGACCTTA | 0.102

The sequences below were run against LAMA2 in the same assay as above. Details: shRNA.

Sequence | sensor-assay potency score (higher = more potent)
TTTGTGAGCAAACATCATCAAG | -1.56
TTACATAATAGGCCTGTCCAGT | -0.57
TTAAGTAACAATACATTAGTAT | -0.0119
TATCCAAGAAGTCTTCTCGGGT | -0.905
TTTATTGTAATTCTTCTTCAGG | -0.611
TTGATTGCAGATTCGACACTGC | 0.517
TTGAGTTTATCTATTAGCCGGT | 0.45
TAAATGTCAACTGTCCTCCTAC | 0.301
TACATCTTTAGCTGTGTCGTTG | -0.19
TTACATATCAGACAGGAGCCAG | -0.545
TAGTTTATTGTAATTCTTCTTC | -0.313
TTTGAGTTTATCTATTAGCCGG | -0.671

These sequences were tested against LAMB3 in the same assay as above. Details: shRNA.

Sequence | sensor-assay potency score (higher = more potent)
TCTTGAAGCTGGAATCTCCTGT | 0.664
TTTTTTGACTTTGAGTTGCTGG | 0.33
TTACTAGCTACACACCAGGGGT | -0.82
TTTGCATCTAGGATCCGGGAGG | -1.03
TCTTCTGCAGAACAGTAGCTGA | -1.16
TTTGACTTTGAGTTGCTGGAAT | -0.395
TATTTTTTCAAACTGCTCCCTC | 0.433
TTCTGCAGAACAGTAGCTGAGT | -0.497
TAGGCTGTGCTCAGCATCCGGA | -0.616
TTATTCTCTCAAATCCCTCTTG | -0.105
TCTGACATCTTCCTCCATCTGG | -0.297
TAGGTCACAGCGCTCTCCCTGC | -0.878

The sequences below were run against LAMB4 in the same assay as above. Details: shRNA.

Sequence | sensor-assay potency score (higher = more potent)
TTGACTTTTAAGAATTTCCCAG | -0.128
TTTAGCTGCATGATTTGTCTTC | -0.0764
TTGCTCTTTCTATTGTATCTTT | -0.796
TTCAACACAGTTGTGAAGCTGA | 0.732
TTTGTCTTCTAACAGAGTCATG | -1.42
TAGTCCTGTAGTGCTTGTCTTA | -1.22

From the OligoGym collection
